Data: PubChem BioAssay (EPA / NIEHS)
Activity calls are given as the source filed them. How the source made its calls: active means hit-call score of the fitted dose curve at least 0.9, where 1 is the maximum; inactive means score below 0.9.

Assay: APR_HepG2_CellLoss_72hr: Apredica 72-hour HepG2 Assay for Cell Loss (AID 2282915)
Conditions: high-content imaging
Protocol: APR_HepG2_72hr is a cell-based, multiplexed-readout assay that uses HepG2, a human liver cell line, with measurements taken at 72 hours after chemical dosing in a 384-well plate.APR_HepG2_CellLoss_72hr is one of 10 assay component(s) measured or calculated from the APR_HepG2_72hr assay. It is designed to make measurements of cell number, a form of viability reporter, as detected with fluorescence intensity signals by HCS Fluorescent Imaging technology.Data from the assay component APR_HepG2_CellLoss_72hr was analyzed into 1 assay endpoint. This assay endpoint, APR_HepG2_CellLoss_72hr, was analyzed with bidirectional fitting relative to DMSO as the negative control and baseline of activity. Using a type of viability reporter, measures of all nuclear dna for gain or loss-of-signal activity can be used to understand the viability at the cellular-level. Furthermore, this assay endpoint can be referred to as a secondary readout, because this assay has produced multiple assay endpoints where this one serves a viability function. To generalize the intended target to other relatable targets, this assay endpoint is annotated to the cell cycle intended target family, where the subfamily is proliferation.
Cells were treated with dimethyl sulfoxide (DMSO) as a solvent control at a final concentration of 0.5% v/v or with compounds in DMSO with a resulting final DMSO concentration of 0.5% v/v. Compound treatment was done at concentrations of 0.39, 0.78, 1.56, 3.12, 6.24, 12.5, 25, 50, 100, and 200 uM in duplicate on each plate. Cells were treated with compounds for 1, 24, or 72 hr. Carbonyl […] m-chloro-phenylhydrazone (CCCP) and taxol were used as positive controls for mitochondrial function and cytoskeletal stability, respectively; DMSO served as the negative control for this experiment. Cells were fixed by the direct addition of 50 uL formaldehyde in Hank's Balanced Salt Solution (HBSS) to a final concentration of 3.7%. After incubation in the fixation medium for 30 min at room temperature (293-298 K), cells were rinsed twice with HBSS and treated with cell permeabilization buffer (16 uL of 0.5% Triton X-100) for 10 min at room temperature (293-298 K) before labeling. For mitochondrial membrane potential and mitochondrial measurements, pre-fixed cells were incubated with 50 uL of MitoTracker Red CMXRos (Invitrogen) at a concentration of 250 nM for 30 min before fixation. In the remaining cases, post-fixed cells were labeled by incubation with a multiplexed mixture of primary antibodies in HBSS for 60 min at room temperature (293-298 K) to detect immunoreactivity of c-Jun (1:500), phospho-histone H3 (1:100), phospho-histone H2A.x (1:200), p53 (1:400), alpha-tubulin (1:200) and Hoechst 33342 (2 ug/mL). Cells were labeled for multiplexed imaging on two separate plates: a) Hoechst 33342, MitoTracker Red, phospho-histone H3, and alpha-tubulin, and b) Hoechst 33342, phospho-histone H2A.x, and c-Jun. A final rinse with HBSS (50 uL) was performed before analysis. The primary and secondary antibodies for the proteins were phospho-histone H3 (rabbit anti-phospho-histone H3 and FITC-donkey anti-rabbit IgG), phospho-histone H2A.x (mouse anti-phospho-histone H2A.x and FITC-donkey anti-mouse IgG), c-Jun (rabbit anti-phospho-c-Jun and Cy3-donkey anti-rabbit IgG), p53 (sheep anti-p53 and Cy5-donkey anti-sheep IgG), alpha-tubulin (mouse anti-alpha-tubulin and Cy5-donkey anti-mouse IgG). These antibodies are available as the CellCiphr HepG2 assay kit (Millipore).Digital images of each well were captured using a Cellomics ArrayScan VTI (Thermo Scientific Cellomics) (0.8 NA objective, 0.63x optical coupler, and XF-93 filter set) at 20x magnification. The images were acquired using the autofocus feature of the ArrayScan instrument, which entails the following steps. First, the camera focuses on channel 1 (Hoechst 33342), where nuclei are identified. Second, a Z offset of 1 um is used for capturing mitochondria (MitoTracker Red). […]

SMILES | outcome | AC50
CC(C)CCCCCCOC(=O)C1CCCCC1C(=O)OCCCCCCC(C)C (stereo not given) | inactive | 
OC(Cn1cncn1)(Cn1cncn1)c1ccc(F)cc1F | inactive | 
O=C(O)c1ccc2c(c1)nc(C(=O)NC1CCN(C3CC3)CC1)n2Cc1cc(-c2ccc(Cl)s2)on1 | inactive | 
Cc1nc(-c2ccccn2)ncc1C(=O)Nn1cc(C)c2cc(F)ccc21 |  | 55.3 µM (active)
C[C@@H](Oc1ccc(CNC(=O)c2cccnc2Oc2ccc3c(c2)OCO3)c(F)c1)C(=O)O | inactive | 
O=C(O)c1cccc(C(=O)O)c1 | inactive | 
C=CCc1cc(S(=O)(=O)c2ccc(O)c(CC=C)c2)ccc1O |  | 73.2 µM (active)
Nc1ccn([C@@H]2O[C@H](CO)[C@@H](O)[C@@H]2O)c(=O)n1 |  | 0.0391 µM (active)
CCCCCCOC(=O)CC(CC(=O)OCCCCCC)(OC(=O)CCC)C(=O)OCCCCCC | inactive | 
c1ccc(C(O[C@@H]2CCCN(CCc3ccc4c(c3)OCO4)C2)c2ccccc2)cc1 |  | 98.3 µM (active)
O=C(O)[C@H](O)[C@@H](O)C(=O)O | inactive | 
CCOC(N)=O | inactive | 
Cn1cc[nH]c1=S | inactive | 
CC1(C)C(=O)N(Cl)C(=O)N1Cl | inactive | 
CCCCCCCC/C=C\CCCCCCCC(=O)OC[C@@H](O)[C@H]1OC[C@H](O)[C@H]1O | inactive | 
CCCCOC(=O)c1ccccc1 | inactive | 
CCOc1ccc2[nH]cc(C(=O)NCc3ccccc3)c(=O)c2n1 |  | 106 µM (active)
CCN(CC)C(=S)SSC(=S)N(CC)CC |  | 22.9 µM (active)
CCCCCCCCCCCCCCO |  | 106 µM (active)
CC(C)CC(C)O (stereo not given) | inactive | 

SMILES | outcome | AC50
OCCOCCOCCO | inactive | 
OC[C@H]1O[C@@H]2O[C@H]3[C@H](O)[C@@H](O)[C@@H](O[C@H]4[C@H](O)[C@@H](O)[C@@H](O[C@H]5[C@H](O)[C@@H](O)[C@@H](O[C@H]6[C@H](O)[C@@H](O)[C@@H](O[C@H]7[C@H](O)[C@@H](O)[C@@H](O[C@H]1[C@H](O)[C@H]2O)O[C@@H]7CO)O[C@@H]6CO)O[C@@H]5CO)O[C@@H]4CO)O[C@@H]3CO | inactive | 
CCCOc1ccc(S(=O)(=O)N2CCN(CC)CC2)cc1-c1nc2c(CC)n(Cc3ccccn3)nc2c(=O)[nH]1 |  | 88.5 µM (active)
CCCCCOC(C)=O | inactive | 
Cn1c(=O)c2[nH]cnc2n(C)c1=O | inactive | 
C=CN1CCCC1=O | inactive | 
CNC(C)=O | inactive | 
COc1cc(C(C)C)c2c(c1)S(=O)(=O)N(COc1cc(=O)n3cccc(OCCN4CCCCC4)c3n1)C2=O |  | 23.1 µM (active)
O=c1[nH]cnc2c1ncn2[C@H]1CC[C@@H](CO)O1 | inactive | 
OCCNCCO | inactive | 
Cc1ncc([C@@H](CCCCCCc2ccc3c(n2)NCCC3)CC(=O)O)cn1 |  | 0.944 µM (active)
OC[C@H]1O[C@@](CO)(O[C@H]2O[C@H](CO)[C@@H](O)[C@H](O)[C@H]2O)[C@@H](O)[C@@H]1O | inactive | 
CCc1ccc(O)c(C(C)(C)C)c1 |  | 80.7 µM (active)
O=C(NO)C1(NS(=O)(=O)c2ccc(Oc3ccc(F)cc3)cc2)CCOCC1 |  | 65.4 µM (active)
c1ccc2ncccc2c1 | inactive | 
c1ccc2cc3ccccc3cc2c1 |  | 139 µM (active)
CCCCN1C(=O)[C@@H]([C@H](O)C2CCCCC2)NC(=O)C12CCN(Cc1ccc(Oc3ccc(C(=O)O)cc3)cc1)CC2 |  | 48.1 µM (active)
COCc1nnc(-c2ccc[n+]([O-])c2)n1-c1c(Cl)c(Cl)cc2[nH]c(=O)c(=O)[nH]c12 | inactive | 
CC(C)c1nnc2ccc(-c3ocnc3-c3cc(F)ccc3F)cn12 | inactive | 
CCCCCCCC1CCC(=O)O1 (stereo not given) | inactive | 
